IL1B secr inh = inhibitors of inflammasome signaling (IL-1 beta secretion). THP-1 LPS/ATP IL-1B secretion, AlphaLISA, 16 h; hits give low values. activity change, % at 57.5 µM. hit rate 4.7% among 360,000. AID 743279; in the data active means activity change below about -50%; inconclusive means mostly about -30% to -49%
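THP-1 cells pretreated 1 hr with compounds (up to 57.5 uM final), then stimulated with LPS (250 ng/mL final) plus ATP (1.25 mM final); secreted IL-1B measured by AlphaLISA after 16 hr, decreased signal indicating inhibition.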
ELG1 repair inh = blocks ELG1-dependent DNA repair in HEK293T cells | HEK293T ELG1-luciferase reporter, luminescence, 16 h; DNA damage induced by 5-fluorouridine | Potency, µM (series often up to 46.1 µM), inactives show at the highest dose activity change, negative = inhibition, most hits filed as inhibitors | hit rate 2.3% among 330,000; further: potency means the concentration at half of the fitted maximal effect; nearly all actives have a fitted effect of over 55% in size
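Quantitative HTS, concentration-response format. 2,000 cells/well co-treated with 5-fluorouridine and compound, 16 hr in 5% CO2 at 37 °C; ONE-Glo luminescence read after 30 min.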
DT40 TDP1 CPT = growth inhibition of DT40 Tdp1-/-;hTDP1 cells with camptothecin (screen for TDP1 inhibitors). chicken DT40 Tdp1-/-;hTDP1 cells + 20 nM CPT, ATP luminescence, 48 h. Potency, µM (top dose mostly 46.2 µM), inactives show at the highest dose activity change, negative = growth inhibition, most hits filed as inhibitors. hit rate 12% among 420,000. AID 686979; further: potency means the concentration at half of the fitted maximal effect; nearly all actives have a fitted effect of over 55% in size
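Chicken DT40 Tdp1-/- cells complemented with human TDP1, 400 cells/well, exposed to compounds plus 20 nM camptothecin for at least 48 h at 37 C; viability read as ATP content by CellTiter-Glo luminescence.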
TDP1 cell noCPT = qHTS for Inhibitors of human tyrosyl-DNA phosphodiesterase 1 (TDP1): qHTS in cells in absence of CPT. DT40 Tdp1-/- hTDP1 cells, no CPT, ATP luminescence, 48 h. Potency, µM (highest dose often 46.2 µM), without a hit: at the top dose activity change, negative = growth inhibition, actives largely listed as inhibitors. hit rate 15% among 420,000. AID 686978, 2013; further: potency means the concentration at half of the fitted maximal effect; nearly all actives have a fitted effect of over 55% in size
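Readout: luminescence from CellTiter-Glo after 30 min in the dark at RT. Cells: DT40 Tdp1-/- with stable hTDP1, 400/well. Exposure: compounds alone, ≥48 hr, 37 °C.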
RORg inh = inhibitors of mouse ROR gamma transcriptional activity | Drosophila S2 Gal4-RORgamma UAS-luciferase reporter, 20 h | Potency, µM (titrated, usually from 53.6 µM), inactives show at the top dose activity change, negative = inhibition, usual class: inhibitors | hit rate 5.4% among 310,000 | AID 2551; further: potency means the concentration at half of the fitted maximal effect; nearly all actives have a fitted effect of over 60% in size
Target sequence (P51450 whole entry, looked up, the tested form may be a part): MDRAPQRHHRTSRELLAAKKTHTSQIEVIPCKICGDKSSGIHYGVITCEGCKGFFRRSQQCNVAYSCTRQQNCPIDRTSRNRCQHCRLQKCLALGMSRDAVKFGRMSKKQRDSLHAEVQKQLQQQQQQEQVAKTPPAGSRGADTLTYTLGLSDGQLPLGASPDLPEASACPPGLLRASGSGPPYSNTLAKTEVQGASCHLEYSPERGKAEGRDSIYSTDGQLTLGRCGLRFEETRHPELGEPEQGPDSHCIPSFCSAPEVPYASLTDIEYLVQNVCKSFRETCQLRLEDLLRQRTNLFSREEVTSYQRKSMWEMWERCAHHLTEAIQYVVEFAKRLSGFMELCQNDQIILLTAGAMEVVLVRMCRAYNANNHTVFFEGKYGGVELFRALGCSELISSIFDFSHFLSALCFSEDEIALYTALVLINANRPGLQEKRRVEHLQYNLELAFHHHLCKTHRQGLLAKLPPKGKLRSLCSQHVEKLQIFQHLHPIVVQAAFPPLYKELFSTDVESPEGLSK
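In this cell-based reporter format, copper sulfate (700 uM final) drives Gal4–ROR gamma fusion expression from a metallothionein promoter in Drosophila Schneider cells; compounds preincubated 1 hr, reporter read after 20 hr at ambient temperature.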
Gal4-VP16 FLuc = inhibits Gal4-VP16 luciferase reporter, ROR gamma counter-screen; Drosophila S2 Gal4-VP16 UAS-luciferase, luminescence, 20 h; hit rate 3.5% among 310,000; Potency, µM (titrated, usually from 53.6 µM), for inactives: at the top dose activity, negative = inhibition, actives largely listed as inhibitors;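 further: Gal4-VP16 expression switched on by copper sulfate through the metallothionein promoter; potency means the concentration at half of the fitted maximal effect; nearly all actives have a fitted effect of over 50% in size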
The depositor's hits bear a star; i = inactive; ? = inconclusive; · = no result shown; [ ] = another dose, or the depositor's remark. This is a sample that favours compounds with a hit; in the whole collection about 21% have one here. Unless noted, the call rests on the fitted dose curve; in most records, active means well fitted curve in the direction sought with a large enough effect; inconclusive means small, poorly fitted or top-dose-only effect, or another doubt; inactive means no such curve, though single readings can be large; an effect the other way counts as inactive or inconclusive. On the % scale 0 is the no-effect control and ±100 the full control effect.

SMILES | IL1B secr inh | ELG1 repair inh | DT40 TDP1 CPT | TDP1 cell noCPT | RORg inh | Gal4-VP16 FLuc
COc1ccc(CNC(=O)c2[nH]c(C(F)(F)F)nc2-c2ccccc2)cc1OC | 6 | · | -29% | -17% | · | ·
C[C@]12c3[nH]c4ccccc4c3CCN1C(=O)C(CC(=O)NCc1cccc(C(F)(F)F)c1)C[C@@H]2C(=O)N1CCCCC1 (stereo partly specified) | -66* | ? | 21µM* | 15µM* | · | ·
CCOc1ccc(C2/C(=C(\O)c3ccc4c(c3)OCCO4)C(=O)C(=O)N2Cc2cccnc2)cc1OCC (stereo unspecified) | 20 | ? | 18% | 1% | -20% | -8%
Cc1ccc(NC(=O)CCc2ccccc2)cc1S(=O)(=O)N1CCOCC1 | 29 | ? | -29% | ? | · | ·
COC(=O)c1nnn(CC(=O)Nc2ccc(Br)c(C)c2)c1N | · | · | -3% | -3% | · | ·
COCCn1c(SCC(=O)Nc2cccc(F)c2)nc2c([nH]c3ccccc32)c1=O | i | 13% | -23% | -15% | -6% | 3%
C=CCc1c(C)nc(SC)nc1Nc1ccc(C(C)=O)cc1 | -23 | 7.3µM* | 16µM* | 21µM* | -7% | 10%
COc1ccc(-c2cc3c(=O)n(CC(=O)NCCCN4CCC(Cc5ccccc5)CC4)ncn3n2)cc1 | -14 | ? | ? | ? | 8% | 15%
O=C(NCc1ccc2c(c1)OCO2)c1ccccc1 | -8 | -2% | -8% | -9% | ? | 21%
COc1ccc(C(CNC(=S)NCc2ccccc2)N2CCCC2)cc1 (stereo unspecified) | -72* | ? | 1% | -29% | ? | -8%
Cc1cc(C)cc(NC(=O)CCN2CCOCC2)c1 | 13 | 0% | 4% | -26% | -4% | 6%
O=C(O)c1ccccc1C(=O)NCC(O)COCC1CC=CCC1 (stereo unspecified) | 12 | 1% | -1% | -30% | ? | 4%
Cc1ccc(C)c(Cn2nnc3c(=O)[nH]c(C(=O)NCc4ccco4)nc32)c1 | 32 | -7% | ? | -26% | 7%[10 µM] | 1%
COc1ccc(S(=O)(=O)NCCc2nnc3ccc(SCC(=O)Nc4cc(C)cc(C)c4)nn23)cc1 | · | · | 21µM* | ? | · | ·
CC(C)c1cccc(-c2csc(C(C)(O)c3ccncc3)n2)c1 (stereo unspecified) | 10 | · | 12µM* | 13µM* | · | ·
Cc1ccccc1-c1nc(NCC2CC2)nc2ccsc12 | -1 | · | 23µM* | ? | · | ·
CCCCN(CC)CCNC(=O)Cn1cc2c(n1)-c1c(oc(C(=O)N3CCCC3)c1C)CC2 | -4 | 9% | -12% | ? | 16µM* | ?
CCCCc1nn2c(=O)cc(COC(=O)c3cccc(NC(=O)c4cccc(C)c4)c3)nc2s1 | · | · | 9% | 0% | · | ·
O=C(C1CCCCC1)N1CCN(c2ccnc3cc(Cl)ccc23)CC1 | ? | 12µM* | 10µM* | 12µM* | -44% | ?
Cc1csc(NC(=O)CSc2nc(C(C)C)nc3c2c(=O)n(C)c(=O)n3C)n1 | 6 | ? | 10µM* | 4.6µM* | ? | ?
CCn1ccnc1CN(C)Cc1cn(-c2cccc(C)c2)nc1-c1cccc(F)c1 | -62* | ? | 16µM* | ? | 1.6µM* | 16µM*
COCCCn1[nH]c2c3c(ccc2c1=O)C(=O)c1ccccc1C3=O | -18 | 26µM* | 16µM* | 16µM* | 16µM* | ?
CC(/C=C1\SC(=S)N(NC(=O)c2cccc(O)c2)C1=O)=C\c1ccccc1 | -101* | 18% | 7% | -19% | 34% | ?
CC(=O)c1ccc(N2CCN(C(=O)Nc3ccc(C)cc3)CC2)cc1 | 0 | ? | ? | ? | 7% | -3%
Cc1ccc(C2(O)CN(c3ccccc3)C3=[N+]2CCS3)cc1 (stereo unspecified) | -76* | 11% | ? | ? | ? | 3%
COc1c2ccccc2nn1C(C)C | 50 | · | 25% | -7% | · | ·

Screening data: PubChem BioAssay, National Center for Advancing Translational Sciences (NCATS)
